Test results: ChEMBL document CHEMBL3988442, “University of Dundee, Small-Polar-MMV Screening Library” (2021)
About 1,000 (1.4%) of roughly 69,000 compounds showed an effect of 50% or more. Only a selection was taken, and strong results are over-represented in it overall.

Tested on: Leishmania donovani
Assay: Leishmania intramacrophage assay
Format: functional, organism-based
Set-up: scale not given: in the data most compounds retested in dose-response had high values

CN(C)C[C@@H]1CN(C(=O)Cc2ccc3ccccc3c2)C[C@@H]1CO
Percent Effect (30.3 µM, […]): -3.237%

CC(C)N1CC2(CCC1=O)CCN(C(=O)c1cc(F)ccc1Cl)CC2
Percent Effect (30.3 µM, […]): 18%

COc1ccc(CCNC(=O)CN2CCOCS2(=O)=O)cc1
Percent Effect (30.3 µM, […]): 0.9024%

CCc1noc(C2CCCCN2C(=O)c2cccnc2)n1 (stereo unspecified)
Percent Effect (30.3 µM, […]): -10.93%

CCc1noc(C2CCCCN2C(=O)c2ccc3c(c2)OCO3)n1 (stereo unspecified)
Percent Effect (30.3 µM, […]): 61.74%

CCc1noc(C2CCCCN2C(=O)c2ccccc2)n1 (stereo unspecified)
Percent Effect (30.3 µM, […]): -11.89%

O=C1C(CS(=O)(=O)Nc2ccc(Br)cc2)=NC(=O)n2cccc21
Percent Effect (30.3 µM, […]): -27.67%

CCc1noc(CN(CC)C(=O)c2ccc3ncsc3c2)n1
Percent Effect (30.3 µM, […]): -21.19%

CN(Cc1n[nH]c(=O)n1CCc1ccccc1F)S(C)(=O)=O
Percent Effect (30.3 µM, […]): 22.43%

COc1cccc2c1OCC(C(=O)N1CCN(CCS(C)(=O)=O)CC1)C2 (stereo unspecified)
Percent Effect (30.3 µM, […]): 2.664%

Cc1ccc(CN2CCC3(CCCN(Cc4ccc(F)c(F)c4)C3)C2)o1 (stereo unspecified)
Percent Effect (30.3 µM, […]): -12.81%

Fc1ccc(CN2CCCC3(CCN(Cc4ncc[nH]4)C3)C2)cc1F (stereo unspecified)
Percent Effect (30.3 µM, […]): 24.4%

Cc1c[nH]c(CN2CCC3(CCCN(Cc4ccc(F)c(F)c4)C3)C2)n1 (stereo unspecified)
Percent Effect (30.3 µM, […]): 53.74%

Cc1cc(C)n(C2CCN(S(C)(=O)=O)CC2)n1
Percent Effect (30.3 µM, […]): -8.348%

O=C(Nc1cc(Cl)ccc1Cl)NC1CCN(C2CCOC2)CC1 (stereo unspecified)
Percent Effect (30.3 µM, […]): -19.47%

O=C(NCCn1ccnc1)N1CCCN(Cc2cccs2)CC1
Percent Effect (30 µM): 32.04%

CN(C)C(=O)C1CN(c2ncccn2)CCN1C (stereo unspecified)
Percent Effect (30.3 µM, […]): 10.06%

COc1nc2c(cc1C(=O)N1CCCC1c1ccccn1)CCC2 (stereo unspecified)
Percent Effect (30.3 µM, […]): 15.04%

CCn1cnnc1C1CCN(C(=O)C(OC)c2ccccc2)CC1 (stereo unspecified)
Percent Effect (30 µM, 30.03 µM): 25.64%

CN1CCN(C2COC3(CCN(Cc4ccsc4)CC3)C2)CC1.O=C(O)C(F)(F)F.O=C(O)C(F)(F)F (stereo unspecified)
Percent Effect (30.3 µM, […]): 20.49%

Cc1ccc(CN2CCC3(CC2)CC(N2CCN(C)CC2)CO3)s1.O=C(O)C(F)(F)F.O=C(O)C(F)(F)F.O=C(O)C(F)(F)F (stereo unspecified)
Percent Effect (30.3 µM, […]): 35.32%

Fc1cnc(N2CCOC3(CCN(Cc4ccsc4)CC3)C2)nc1.O=C(O)C(F)(F)F.O=C(O)C(F)(F)F
Percent Effect (30 µM, 30.03 µM): 16.14%

Fc1cnc(N2CCOC3(CCN(Cc4cccs4)CC3)C2)nc1.O=C(O)C(F)(F)F.O=C(O)C(F)(F)F
Percent Effect (30.3 µM, […]): 53.49%

O=C(O)C(F)(F)F.c1cnc(NC2COC3(CCN(Cc4cccs4)CC3)C2)nc1 (stereo unspecified)
Percent Effect (30.3 µM, […]): -71.32%

CN1CCN(C2COC3(CCN(Cc4cccs4)CC3)C2)CC1.O=C(O)C(F)(F)F.O=C(O)C(F)(F)F (stereo unspecified)
Percent Effect (30.3 µM, […]): 53.18%

CCc1ccc(CN2CCC3(CC2)CC(N2CCN(C)CC2)CO3)cc1.O=C(O)C(F)(F)F (stereo unspecified)
Percent Effect (30 µM, 30.03 µM): 78.58%

CN1CCN(C2COC3(CCN(Cc4ccc(F)cc4)CC3)C2)CC1.O=C(O)C(F)(F)F.O=C(O)C(F)(F)F.O=C(O)C(F)(F)F (stereo unspecified)
Percent Effect (30.3 µM, […]): 32.4%

O=C(O)C(F)(F)F.O=C(c1ccccc1)N1CCOC2(CCN(Cc3cccs3)CC2)C1
Percent Effect (30.3 µM, […]): 5.175%

COc1ccc(C2CC(=O)Oc3cc(C)[nH]c(=O)c32)cc1 (stereo unspecified)
Percent Effect (30 µM, 30.03 µM): -4.044%

Cc1nnc(C2Cc3ccccc3CN2Cc2nc(C(C)C)no2)o1 (stereo unspecified)
Percent Effect (30 µM): -13.45%

CC(C)N1C(=O)CC(NC(=O)c2cc(Cl)sc2Cl)C1=O (stereo unspecified)
Percent Effect (30.3 µM, […]): 8.109%

O=C(NCc1cccnc1)[C@@H]1C[C@H]2[C@H](CCN2c2ncccn2)O1.O=C(O)C(F)(F)F.O=C(O)C(F)(F)F
Percent Effect (30.3 µM, […]): 4.628%

COCC(NC(=O)NCc1cccc(C#N)c1)c1ccco1 (stereo unspecified)
Percent Effect (30.3 µM, […]): 13.13%

Cc1nc(CN2CCN(c3cncc(Cl)n3)CC2)no1
Percent Effect (30.3 µM, […]): -1.637%

Cc1noc(CN2CCN(c3cncc(Cl)n3)CC2)n1
Percent Effect (30.3 µM, […]): 51.54%

Cc1noc(CN2CCN(CCO)CC2)n1
Percent Effect (30.3 µM, […]): 9.212%

Cc1nc2cc(C(=O)N3CCCC(n4cncn4)C3)ccc2n1C (stereo unspecified)
Percent Effect (30 µM, 30.03 µM): 12.85%

Fc1cccnc1N1CCCC(c2nccs2)C1 (stereo unspecified)
Percent Effect (30.3 µM, […]): 14.11%

Cc1cc2n(n1)CC(CNC1CCN(Cc3ccccc3C)CC1)CN2 (stereo unspecified)
Percent Effect (30 µM, 30.03 µM): 54.12%

Cc1cc2n(n1)CC(CNC1CCN(Cc3ccccn3)CC1)CN2 (stereo unspecified)
Percent Effect (30.3 µM, […]): 17.09%

Cc1cc2n(n1)CC(CNC1CCN(CCc3ccccc3)CC1)CN2 (stereo unspecified)
Percent Effect (30.3 µM, […]): 15.82%

c1ccc(Cn2cccn2)c(CNCC2CNc3ccnn3C2)c1 (stereo unspecified)
Percent Effect (30 µM, 30.03 µM): 46.43%

OCc1ccccc1CNCC1CNc2ccnn2C1 (stereo unspecified)
Percent Effect (30.3 µM, […]): 22.72%

Cc1ccccc1CN1CCC(NCC2CNc3ccnn3C2)CC1 (stereo unspecified)
Percent Effect (30 µM, 30.03 µM): 58.34%

Cc1cc2n(n1)CC(CNC1CCN(Cc3ccncc3)CC1)CN2 (stereo unspecified)
Percent Effect (30.3 µM, […]): 2.182%

Cc1cccc(CN2CCC(NCC3CNc4cc(C)nn4C3)CC2)c1 (stereo unspecified)
Percent Effect (30.3 µM, […]): 50.3%

Cc1cc2n(n1)CC(CNC1CCN(c3ccccn3)CC1)CN2 (stereo unspecified)
Percent Effect (30.3 µM, […]): -5.394%

O=C(c1cscn1)N1CCc2ncnc(-c3ccncc3)c2CC1
Percent Effect (30.3 µM, […]): 15.49%

Cc1ncc2c(c1CNC(=O)C1(c3ccc(F)cc3)CC1)CCNC2
Percent Effect (30.3 µM, […]): 8.933%

Oc1cc(CN2CCC(O)(Cn3ccnc3)CC2)nc2ccc(F)cc12
Percent Effect (30.3 µM, […]): 12.45%

Cc1nc(CN2CCCC(N(C)Cc3c(C)noc3C)C2)no1 (stereo unspecified)
Percent Effect (30 µM, 30.03 µM): 36.91%

COc1ccc(C(=O)N2CCCCC2c2nc(C)cs2)nn1 (stereo unspecified)
Percent Effect (30 µM, 30.03 µM): 9.548%

O=C(C1CNCCO1)N1CCC(c2cc(N3CCCC3)ncn2)CC1 (stereo unspecified)
Percent Effect (30.3 µM, […]): -9.261%

CCn1c(CC2CCN(C(=O)C3CNCCO3)CC2)nn(C)c1=O (stereo unspecified)
Percent Effect (30.3 µM, […]): -9.405%

O=C(C1CNCCO1)N1CCCC(c2ccccc2)(c2ccccc2)C1 (stereo unspecified)
Percent Effect (30.3 µM, […]): 80.57%

O=C(NCc1cccnc1)[C@@H]1CC[C@@H]2[C@@H](CCN2c2ncccn2)O1.O=C(O)C(F)(F)F.O=C(O)C(F)(F)F
Percent Effect (30.3 µM, […]): 42.67%

Cc1csc(CN2CC[C@H]3O[C@H](C(=O)Nc4cccnc4)CC[C@H]32)n1.O=C(O)C(F)(F)F.O=C(O)C(F)(F)F
Percent Effect (30.3 µM, […]): 50.68%

O=C(NCc1cccnc1)[C@@H]1CC[C@@H]2[C@@H](CCN2c2ncc(F)cn2)O1.O=C(O)C(F)(F)F.O=C(O)C(F)(F)F
Percent Effect (30.3 µM, […]): 56.7%

Cc1cccc(CN2CC[C@H]3O[C@H](C(=O)Nc4cnccn4)CC[C@H]32)n1.O=C(O)C(F)(F)F.O=C(O)C(F)(F)F
Percent Effect (30.3 µM, […]): 32.33%

O=C(NCc1cccnc1)[C@H]1CC[C@@H]2[C@@H](CCN2c2ncccn2)O1.O=C(O)C(F)(F)F.O=C(O)C(F)(F)F
Percent Effect (30.3 µM, […]): 6.718%

O=C(Nc1cnccn1)[C@@H]1CC[C@@H]2[C@@H](CCN2Cc2nccs2)O1.O=C(O)C(F)(F)F
Percent Effect (30.3 µM, […]): -8.357%
